65 molecules from PubChem BioAssay AID651820 (National Center for Advancing Translational Sciences (NCATS), 2012) can be followed below.

SMILES strings stand for the structures. Out of some 340,000 compounds screened, about 12,000 (3.5%) were called active. Not shown: some 18% with an inconclusive outcome. Calls come from the whole dose curve; as a rule, active = well fitted inhibition curve with a large enough effect; inconclusive = small, poorly fitted or top-dose-only effect, or another doubt; inactive = no such curve, though single readings can be large or run the other way. The list comes from a sample in which actives are over-represented; it also holds similar structures and randomly drawn compounds. Where a call stands in place of a potency, no number is given.
Potency is the fitted concentration of half-maximal effect.

The nature of the assay: qHTS Assay for Inhibitors of Hepatitis C Virus (HCV). As to conditions: Huh7.5.1 HCVcc-Cre infection, luciferase reporter, 44 h; series mostly up to 41.8 µM. The procedure, abridged:
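HCVcc-Cre virus at an moi near 0.5 was added right after compound to cells cultured 4 h from seeding (1,000 cells/well). Luciferase activity was determined 44 h later, 15 min after substrate addition at RT.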
(Quantitative high-throughput screening tests each substance at several concentrations.)
In the case of `COc1cc2c3c(c1)/C(=C1/SC(=S)NC1=O)C(=O)N3C(C)(C)C=C2C`, the Potency was 25.1 µM (active). The result for `CCc1cc2c(NC(Cc3ccccc3)C(=O)O)ncnc2s1` (stereo not given) reads “inactive”. In the case of `CCOCCCNCc1cc(Br)ccc1OCC` it was “inactive”. The result for `NC(=O)C1(Nc2ccc(-c3ccccc3)cc2)CCCC1` reads “inactive”. With `O=C(NNc1c2ccccc2nc2ccccc12)c1cc2ccccc2cc1O`, the Potency was 2.82 µM (active). Consider `Cc1ccc(C)c(NC(=O)C(c2ccccc2)N2CCN(CC(=O)NC3CC3)CC2)c1` (stereo not given), for which the Potency entry was “inactive”. The result for `COc1ccc(S(=O)(=O)NC(C)C(=O)N2CCCCCC2)cc1` (stereo not given) reads “inactive”; that for `CN(CC(=O)Nc1ccc(F)c(F)c1F)C(=O)Cn1cnc2c1c(=O)n(C)c(=O)n2C`, “inactive”.

With `Cc1ccc(C)c(NS(=O)(=O)c2cc(Br)cnc2N)c1`, the Potency entry was “inactive”. In the case of `COc1cccc(/C=N/Nc2ccc(Cl)nn2)c1` it was “inactive”; in that of `CCOC(=O)c1c(-c2ccccc2)oc2ccc(OCC(N)=O)cc12`, 10 µM (active). The result for `CCOc1ccc(S(=O)(=O)NCCC(=O)NCC(C)(C)N2CCOCC2)cc1` reads “inactive”; that for `COc1cc(OC)cc(-c2c(C#Cc3ccsc3)c3cc(-c4ccc(OC)cc4F)ccc3n2C)c1`, “inactive”; that for `O=C(O)c1ccc(Cn2c(=S)[nH]c3cc(Cl)ccc3c2=O)cc1`, “inactive”. The result for `O=C(c1cc2cc(F)ccc2[nH]1)N1CCN(c2ccc(F)cc2)CC1` reads “inactive”.

As to `COc1cc(/C=N/NC(=O)c2cc(-c3ccccc3C)nc3ccccc23)cc(OC)c1O`, the Potency entry was “inactive”. The result for `N#Cc1ccc(CN2CCN(CC(=O)Nc3ccccc3C(=O)NC3CC3)CC2)cc1` reads “inactive”; that for `CCN1CCc2c(C#N)c(NCc3ccccc3)nc(NCCO)c2C1`, “inactive”; that for `COc1ccccc1N(C)S(=O)(=O)c1ccc(C(=O)NC2CCCCCC2)cc1`, 11.2 µM (active). In the case of `COc1cc(OC)cc(-c2c(C#Cc3ccsc3)c3cc(-c4ccc(SC)cc4)ccc3n2C)c1` it was “inactive”; in that of `CC1(C)C(=O)CCC2(C)C1=CCC1C2C(=O)CC2(C)C1CCC2(O)C(=O)CO` (stereo not given), “inactive”; in that of `O=C(N/N=C/c1ccoc1)c1ccc(Cl)cc1Cl`, “inactive”. In the case of `COc1ccc(-c2c(C)cc3oc(=O)cc(-c4ccccc4)c3c2C)cc1C=O` it was “inactive”; in that of `C=CCn1c(=O)n(C)c2c(=O)n(C)c(=O)n(C)c21`, “inactive”; in that of `COc1cc(OC)cc(-c2c(-c3cccs3)c3cc(-c4ccc(OC)nc4)ccc3n2C)c1`, “inactive”.

Regarding `Nc1ccc2nn(-c3ccc(Cl)cc3)nc2c1`, the Potency result was “inactive”. The result for `CNC(=O)NC(=O)C(C)N1CCN(C/C=C/c2ccccc2)CC1` (stereo not given) reads “inactive”. As to `COc1ccc(-c2c(C)cc3oc(=O)cc(-c4ccccc4)c3c2C)cc1OC`, the Potency was 11.2 µM (active).

Regarding `CC(C)(C)C(=O)OCc1nc(-c2ccc(O)c(O)c2)cs1`, the Potency result is “inactive”. The result for `N=c1n(Cc2ccc(Cl)cc2)c2ccccc2n1CC(O)c1ccco1` (stereo not given) reads 11.2 µM (active); that for `CCOC(=O)c1c(NC(=O)CSc2nnc(C)c(=O)[nH]2)sc2c1CCC2`, “inactive”.

In the case of `COc1ccc(CCOC2OC(CO)C(OC(=O)/C=C/c3ccc(O)c(OC)c3)C(O[C@H]3O[C@@H](C)[C@H](O)[C@@H](O)[C@H]3O)C2O)cc1O` (stereo not given in full), the Potency entry was “inactive”. The result for `CC(OC(=O)c1ccc(S(=O)(=O)N2CCOCC2)cc1)c1ccccc1` (stereo not given) reads “inactive”. The result for `CCC(C)NC(=O)c1ccc(NC(=O)CC2SC(N3CCCCC3)=NC2=O)cc1` (stereo not given) reads “inactive”. Take `CCN(C[C@H]1N[C@@](CC)(C(=O)OC)[C@H]2C(=O)N(Cc3ccccc3)C(=O)[C@@H]12)S(=O)(=O)c1ccccc1`: the Potency result was “inactive”. In the case of `Clc1ccc(C2=CSC3=Nc4cccc5cccc(c45)N23)cc1` it was 5.01 µM (active); in that of `CCOC(=O)c1ccccc1NC(=O)c1c(N)n(C)c(=O)[nH]c1=O`, “inactive”. The result for `Cc1ccc(S(=O)(=O)N(C)C)cc1NC(=O)COC(=O)/C=C/c1cccs1` reads “inactive”; that for `Cc1cccc(NC(=O)c2ccc3c(=O)n(CC4CCCO4)c(=S)[nH]c3c2)c1` (stereo not given), 11.2 µM (active); that for `CCN(CC(=O)Nc1ccc(NC(C)=O)cc1)C(=O)CSC(=S)N1CCCC1`, “inactive”.

`COc1ccc(S(=O)(=O)N2CCOC23CCN(S(=O)(=O)c2ccc([N+](=O)[O-])cc2)CC3)cc1`: the Potency entry is “inactive”.

Regarding `Cc1ccc(-c2cc(C(=O)N3CCC4(CC3)OCCO4)no2)cc1`, the Potency entry is “inactive”. With `CC(C)c1ccc2c(c1)c(SC(C)(C)C)c(CC(C)(C)C(=O)O)n2Cc1ccc(Cl)cc1`, the Potency is 10 µM (active). `CN(CC(=O)NCc1cccnc1)S(=O)(=O)c1cc(Cl)ccc1Cl`: the Potency result is “inactive”. The result for `CCOC(=O)C1=C(c2ccccc2)NC(=O)NC1c1cc(OCC)c(O)c([N+](=O)[O-])c1` (stereo not given) reads “inactive”; that for `CSc1ccc(/C=C2\NC(=O)NC2=O)cc1`, “inactive”; that for `COc1cc(OC)c(NC(=O)c2ccc(Br)o2)cc1Cl`, 11.2 µM (active).

In the case of `Cc1cnc(NC(=O)CSc2c(Cl)cccc2Cl)s1`, the Potency entry was “inactive”. In the case of `Cc1ccccc1OCC(=O)Nc1ccc(S(=O)(=O)N2CCOCC2)cc1` it was “inactive”; in that of `Cc1ccc(NC(=O)C2CC2)cc1S(=O)(=O)N1CCOCC1`, “inactive”; in that of `Cc1ccc(NC(=O)COC(=O)C2CC2)cc1S(=O)(=O)N1CCOCC1`, “inactive”. In the case of `COc1ccc(NC(=O)C2=NNC(=O)CC2)cc1S(=O)(=O)N1CCCCC1` it was “inactive”.

Take `COc1ccccc1C(=O)Nc1ccc(C)c(S(=O)(=O)N2CCCCC2)c1`: the Potency was 7.08 µM (active).

On to `Cc1ccccc1OCC(=O)Nc1ccc(N2CCN(C(=O)C(C)C)CC2)c(Cl)c1`, for which the Potency was 31.6 µM (active). The result for `Cc1ccc(NC(=O)CCC(=O)N2CCC(c3ccccc3)=N2)cc1S(=O)(=O)N1CCCCC1` reads “inactive”; that for `Cc1ccccc1OCC(=O)Nc1ccc2c(c1)ncn2C`, “inactive”; that for `COc1ccccc1C(=O)Nc1ccc(OCC(=O)N2CCCCC2)cc1`, “inactive”. In the case of `Cc1ccc(NC(=O)c2ccccn2)cc1S(=O)(=O)N1CCOCC1` it was “inactive”. The result for `CCc1ccccc1OCC(=O)Nc1ccc(C)c(S(=O)(=O)N2CCCCCC2)c1` reads 3.55 µM (active); that for `Cc1cc(C(=O)Nc2ccc(C)c(S(=O)(=O)N3CCOCC3)c2)c2ccccc2n1`, 11.2 µM (active); that for `COc1ccc(CCNC(=O)C(=O)NCC2OCCN2S(=O)(=O)c2cccs2)cc1OC` (stereo not given), “inactive”.

Turning to `Cc1ccc(SCC(=O)Nc2nncs2)cc1`, the Potency result was “inactive”. In the case of `O=C(OCC(=O)N1CCCC1)c1ccc(Cl)nc1` it was “inactive”. On to `COC(=O)Cc1nc2c(N)nc(N)nc2[nH]c1=O`, for which the Potency entry is “inactive”.

Regarding `O=C1N[C@H](Cc2ccccc2)C(=O)N[C@H]1Cc1cn(S(=O)(=O)c2ccccc2)c2ccccc12`, the Potency entry was “inactive”.
